Composite z-score and z-score data for five molecules are collected here from PubChem BioAssay.

The structures appear in SMILES notation. The source made the active and inactive calls. Unless noted, no rule for the calls is given here.

A short description of assay [1]: anti-His antibody binders, primary screen, artefact control for SMM control protein annotation, biochemical, small-molecule microarray, 635 nm fluorescence (AID 1128).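 Also: score merges feature fluorescence with signal-to-noise for each printed compound spot.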 The following applies: anti-His Alexa647 antibody binding, higher = more signal.
Assay [2] relates to Human papillomavirus type 1a E7 protein (residues 1-88). In words: HPV1a E7 small-molecule binders, primary screen, biochemical, small-molecule microarray, residues 1-88, 635 nm (AID 1129). The settings on record: small-molecule microarray binding, fluorescence 635 nm; higher = more signal.
Assay [3] addresses Focal adhesion kinase 1 (Homo sapiens) (UniProt Q05397). In words: small-molecule microarray binders of FAK, primary screen, biochemical, 635/667 nm fluorescence, BSA, DTT (AID 1130).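 Also: composite of spot emission at 667 nm and signal to noise over triplicate slides.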 The settings on record: PTK2 binding, 635 nm fluorescence, higher = more signal.
Assay [4] concerns Fibrinogen (Alexa647-labelled). In words: fibrinogen binders on compound microarrays, profiling panel, artefact control for SMM control-protein annotation, biochemical, small-molecule microarray, 635/667 nm fluorescence (AID 1131).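 Also: z-score merges 667 nm fluorescence with per-spot signal-to-noise over triplicate slides.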 The settings on record: fibrinogen-A647 binding fluorescence, higher = more signal.
The target of assay [5] is Follistatin (Homo sapiens) (UniProt P19883). In words: follistatin binders on small-molecule microarrays, primary screen, biochemical, small-molecule microarray, 635/667 nm fluorescence (AID 1132). The following applies: FST binding, 635 nm fluorescence, higher = more signal.
Sequence of Follistatin (Homo sapiens) (P19883 whole entry, looked up): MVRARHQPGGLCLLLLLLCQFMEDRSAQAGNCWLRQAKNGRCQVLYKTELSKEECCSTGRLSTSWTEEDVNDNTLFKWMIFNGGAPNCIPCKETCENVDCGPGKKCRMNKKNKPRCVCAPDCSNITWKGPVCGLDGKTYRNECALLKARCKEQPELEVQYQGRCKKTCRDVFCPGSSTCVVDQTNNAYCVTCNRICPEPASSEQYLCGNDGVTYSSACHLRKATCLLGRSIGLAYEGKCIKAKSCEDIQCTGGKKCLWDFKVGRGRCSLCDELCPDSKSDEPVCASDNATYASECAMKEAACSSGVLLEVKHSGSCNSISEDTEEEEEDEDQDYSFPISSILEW
Assay [6] deals with Fibroblast growth factor 2 (Homo sapiens) (UniProt P09038). In words: FGF2 binders on small-molecule microarrays, primary screen, biochemical, small-molecule microarray, 635/667 nm fluorescence (AID 1133). The settings on record: small-molecule microarray binding, FGF2, fluorescence 635/667; higher = more signal.
Sequence of Fibroblast growth factor 2 (Homo sapiens) (P09038 whole entry, looked up): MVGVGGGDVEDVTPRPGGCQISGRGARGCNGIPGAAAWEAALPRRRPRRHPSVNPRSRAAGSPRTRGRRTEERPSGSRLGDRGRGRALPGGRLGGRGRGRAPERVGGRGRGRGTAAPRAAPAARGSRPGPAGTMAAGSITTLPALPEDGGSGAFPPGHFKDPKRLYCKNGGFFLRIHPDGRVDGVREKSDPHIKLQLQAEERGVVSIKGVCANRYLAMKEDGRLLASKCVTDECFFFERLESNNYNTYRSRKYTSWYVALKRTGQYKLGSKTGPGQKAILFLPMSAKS
The nature of assay [7]: mitochondrial membrane potential change in A549 cells, profiling panel, cell-based, JC-1 fluorescence, basal, 24 h, 100 nL (AID 1138).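 Also: A549 lung adenocarcinoma cells under basal conditions with no added stimulus; test concentration not given here.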 The settings on record: higher = more signal.
In another assay the test system is Lefty1. In words: Lefty1 binders on small-molecule microarrays, primary screen, biochemical, small-molecule microarray, 635/667 nm fluorescence (AID 1139). The following applies: small-molecule microarray binding, fluorescence 635/667; higher = more signal.
Assay [8] has as its system wheat germ agglutinin (Triticum aestivum), Alexa647-labelled. In words: wheat germ agglutinin binders on compound microarrays, profiling panel, artefact control for SMM control-protein annotation, biochemical, small-molecule microarray, 635/667 nm fluorescence (AID 1140).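 Also: score merges 667 nm feature emission with signal to noise over triplicate slides.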 The settings on record: WGA-A647 binding, 635 nm fluorescence, higher = more signal.
Assay [9] concerns the target Luciferin 4-monooxygenase (Photinus pyralis) (UniProt P08659). In words: firefly luciferase enzyme inhibitors, primary screen, biochemical, luminescence, purified enzyme, 2006 set (AID 1141).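 Also: cell-free assay with purified firefly luciferase at 100 ng per well in PBS; test concentration not given here.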 The following applies: SteadyGlo luminescence, 30 min, higher = more signal, called active from +8 up or from −8 down.
In assay [10] the test system is Wnt5a (protein binding on small-molecule microarray). In words: Wnt5a binders on small-molecule microarray, primary screen, biophysical, 635/667 nm fluorescence (AID 1142).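 Also: fluorescence read at 667 nm with signal to noise per printed feature.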 The following applies: 635 nm fluorescence, higher = more signal.
Assay [11] can be described thus: cell viability in Huh7 cells, primary screen, cytotoxicity control for HCV replication inhibitor project, CellTiter-Glo luminescence, basal, 48 h (AID 1143).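 Also: Huh7 hepatoma cells carrying a hepatitis C replication reporter with no stimulus; test concentration not given here.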 The settings on record: Huh7 HCV replicon, higher = more signal, called active from +8 up or from −8 down. In general terms: ATP-based viability assays read luminescence as a measure of living cells.
A short description of assay [12]: P. aeruginosa biofilm formation inhibitors, primary screen, PAO1 strain, BacTiter-Glo luminescence, LB-PBS (AID 1144). The settings on record: 12 h, higher = more signal.
Assay [13] can be described thus: CREB reporter modulators without forskolin, primary screen, cell-based, PC12, CRE-LacZ reporter, unstimulated (AID 1145). The following applies: no forskolin, luminescence, 4.5 h, higher = more signal, called active from +8 up or from −8 down.
The nature of assay [14]: CREB reporter modulators under forskolin, primary screen, cell-based, PC12, CRE-LacZ reporter, forskolin-stimulated (AID 1146).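 Also: PC12 cells with 6xCRE LacZ reporter stimulated by forskolin 10 µM; beta-galactosidase reporter signal reflecting CREB driven transcription.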 The following applies: luminescence, 4.5 h, higher = more signal, called active from +8 up or from −8 down.
Assay [15] has as its target Streptavidin (Streptomyces avidinii) (UniProt P22629). In words: streptavidin binders on small-molecule microarray, primary screen, artefact control for SMM compound annotation, biophysical, 635/667 nm fluorescence (AID 1147).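 Also: signal reflects streptavidin binding to arrayed compounds as a control protein.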 The following applies: streptavidin binding, higher = more signal.
A short description of assay [16]: small-molecule binders of probe aInhba, primary screen, biochemical, small-molecule microarray, 635/667 nm fluorescence (AID 1148).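 Also: score merges 667nm spot fluorescence with signal-to-noise for antibody binding to printed compounds.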 The following applies: higher = more signal.
Assay [17] deals with Torsin-1A (Homo sapiens) (UniProt O14656). In words: torsin A binders from cell lysate, primary screen, small-molecule microarray, wild-type, 635/667 nm (AID 1149). The following applies: COS7 hTOR1A-WT lysate, 635 nm fluorescence, higher = more signal.
Sequence of Torsin-1A (Homo sapiens) (O14656 whole entry, looked up): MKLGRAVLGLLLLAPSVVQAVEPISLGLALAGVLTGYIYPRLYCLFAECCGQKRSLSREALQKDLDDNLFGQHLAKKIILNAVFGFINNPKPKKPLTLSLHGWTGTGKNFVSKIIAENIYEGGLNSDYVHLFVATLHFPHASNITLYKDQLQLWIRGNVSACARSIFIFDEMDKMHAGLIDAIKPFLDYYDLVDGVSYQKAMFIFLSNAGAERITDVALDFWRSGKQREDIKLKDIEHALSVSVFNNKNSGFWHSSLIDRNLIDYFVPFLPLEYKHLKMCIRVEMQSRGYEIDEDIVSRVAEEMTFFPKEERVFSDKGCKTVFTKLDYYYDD
The target is the same in assay [18]. In words: small-molecule binders of mutant TOR1A in lysate, primary screen, cell lysate, small-molecule microarray, COS7 lysate, 635/667 nm fluorescence (AID 1150).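 Also: score pools 667 nm emission and signal to noise measuring lysate protein binding.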 The settings on record: COS7 hTOR1A mutant lysate, 635 nm fluorescence, higher = more signal.
Assay [19] concerns Sonic hedgehog protein (Shh). In words: small-molecule binders of Shh protein, primary screen, biochemical, small-molecule microarray, 635/667 nm fluorescence (AID 1151).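 Also: Shh protein binding to compounds spotted on small-molecule microarray slides; score combines spot fluorescence intensity with signal-to-noise across triplicate slides.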 The settings on record: small-molecule microarray binding, 635 nm fluorescence; higher = more signal.

Sequence of Streptavidin (Streptomyces avidinii) (P22629 whole entry, looked up): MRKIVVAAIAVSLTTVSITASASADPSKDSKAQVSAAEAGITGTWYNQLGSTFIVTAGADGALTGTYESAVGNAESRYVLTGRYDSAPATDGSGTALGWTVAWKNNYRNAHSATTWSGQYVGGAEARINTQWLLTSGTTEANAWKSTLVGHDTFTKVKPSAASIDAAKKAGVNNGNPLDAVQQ
Sequence of Focal adhesion kinase 1 (Homo sapiens) (Q05397 whole entry, looked up): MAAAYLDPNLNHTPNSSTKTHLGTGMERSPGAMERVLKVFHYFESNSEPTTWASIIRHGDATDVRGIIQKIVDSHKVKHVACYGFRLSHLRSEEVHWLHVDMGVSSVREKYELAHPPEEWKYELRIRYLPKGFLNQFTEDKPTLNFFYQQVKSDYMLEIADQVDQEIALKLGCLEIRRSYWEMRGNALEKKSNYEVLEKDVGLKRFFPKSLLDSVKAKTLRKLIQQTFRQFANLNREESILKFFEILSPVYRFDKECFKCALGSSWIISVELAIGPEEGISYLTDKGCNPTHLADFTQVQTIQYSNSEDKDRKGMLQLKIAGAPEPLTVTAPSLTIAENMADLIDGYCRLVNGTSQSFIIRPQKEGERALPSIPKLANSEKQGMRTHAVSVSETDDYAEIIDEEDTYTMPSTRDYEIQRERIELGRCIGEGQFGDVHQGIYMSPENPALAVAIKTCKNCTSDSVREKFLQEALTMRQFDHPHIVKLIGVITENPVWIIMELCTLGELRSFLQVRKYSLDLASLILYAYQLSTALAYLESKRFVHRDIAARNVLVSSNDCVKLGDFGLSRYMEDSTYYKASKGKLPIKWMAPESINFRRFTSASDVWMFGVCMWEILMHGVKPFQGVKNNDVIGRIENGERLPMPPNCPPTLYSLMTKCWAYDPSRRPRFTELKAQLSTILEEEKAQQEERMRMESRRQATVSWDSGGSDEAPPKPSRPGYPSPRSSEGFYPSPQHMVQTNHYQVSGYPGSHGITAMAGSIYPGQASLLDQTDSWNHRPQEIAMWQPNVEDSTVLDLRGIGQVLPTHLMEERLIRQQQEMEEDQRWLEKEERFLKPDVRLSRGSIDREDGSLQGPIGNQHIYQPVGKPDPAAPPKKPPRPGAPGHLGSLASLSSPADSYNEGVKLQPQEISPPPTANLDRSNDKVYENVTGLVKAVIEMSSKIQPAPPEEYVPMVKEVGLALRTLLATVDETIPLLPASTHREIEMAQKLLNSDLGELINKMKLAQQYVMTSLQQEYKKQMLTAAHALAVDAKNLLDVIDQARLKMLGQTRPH
Sequence of Luciferin 4-monooxygenase (Photinus pyralis) (P08659 whole entry, looked up): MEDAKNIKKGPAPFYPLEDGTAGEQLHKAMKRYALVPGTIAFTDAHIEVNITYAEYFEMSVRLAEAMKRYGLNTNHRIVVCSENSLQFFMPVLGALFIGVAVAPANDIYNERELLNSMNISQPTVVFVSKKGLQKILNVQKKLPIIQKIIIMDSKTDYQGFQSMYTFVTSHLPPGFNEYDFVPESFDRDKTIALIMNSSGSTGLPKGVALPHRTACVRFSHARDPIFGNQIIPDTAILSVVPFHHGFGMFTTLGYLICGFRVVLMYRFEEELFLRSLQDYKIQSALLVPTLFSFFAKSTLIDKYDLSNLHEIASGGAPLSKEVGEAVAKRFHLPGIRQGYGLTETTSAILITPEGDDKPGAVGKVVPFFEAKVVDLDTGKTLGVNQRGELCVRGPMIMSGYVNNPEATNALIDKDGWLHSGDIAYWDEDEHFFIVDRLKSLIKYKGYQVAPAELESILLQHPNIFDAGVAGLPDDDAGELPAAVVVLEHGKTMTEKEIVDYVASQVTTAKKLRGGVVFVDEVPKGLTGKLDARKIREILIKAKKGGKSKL

In the case of `CC(C)c1ccc(NN2C(C(O)c3ccccn3)C=CC3C(=O)N(c4ccccc4)C(=O)C32)cc1` (stereo not given), the composite z-score in assay [1] worked out at 0.75; in assay [2] it was 1.28; in assay [3], 0.405; in [4], 0.947; in assay [5] it was 1.28; in assay [6], 1.48. Moreover, the composite z-score was found to be 1.18 with Lefty1; 0.976 in [8]; 1.01 in assay [10]; 0.608 in [15]; 0.46 in assay [16]; 1.55 with Torsin-1A (Homo sapiens) [17]. For the same molecule, the composite z-score came out at 2.09 with Torsin-1A (Homo sapiens) [18] and 1.98 in assay [19]. Also, the z-score was 1.14 in assay [7]; -1.5 (inactive) in assay [9]; 0.0489 (inactive) in [11]; -0.997 (inactive) in [12]; 0.0501 (inactive) in assay [13]; 0.792 (inactive) in [14].

`COC(=O)[C@@]1(Cc2ccccc2)[C@H]2c3cc(C(=O)N4CCCC4)n(Cc4ccccc4)c3C[C@H]2CN1C(=O)c1ccccc1`: the composite z-score in assay [1] is 0.673; in [2], 1.24; in assay [3], 0.756; in assay [4], 0.524; in [5] it was 0.841; in [6], -0.407. For the same molecule, the composite z-score is 0.272 with Lefty1; 0.893 in assay [8]; 0.651 in [10]; 0.589 in assay [15]; 0.53 in assay [16]; -0.112 with Torsin-1A (Homo sapiens) [17]. Besides, the composite z-score with Torsin-1A (Homo sapiens) [18] is -0.0741; in [19] it was -0.606. Further, the z-score in assay [7] is 0.339; in [9], 0.886 (inactive); in assay [11], -3.2 (inactive); in assay [12] it was -0.402 (inactive); in assay [13] it was 1.74 (inactive); in [14], -0.0064 (inactive).

Consider `[N-]=[N+]=NCc1ccccc1[C@H]1OC(c2ccc(OCCCO)cc2)=N[C@@]1(Cc1ccccc1N=[N+]=[N-])C(=O)N1CCCCC1`, for which the composite z-score in assay [1] came to 2.35; in assay [2] it was 1.23; in assay [3] it was 0.529; in assay [4], 0.974; in assay [5], 1.34; in assay [6] it was 1.56. In addition, the composite z-score stood at 0.68 in the assay with Lefty1; 0.681 in [8]; 0.163 in assay [10]; 1.31 in assay [15]; 0.277 in [16]; 0.84 in the assay with Torsin-1A (Homo sapiens) [17]. Besides, the composite z-score amounted to 0.89 in the assay with Torsin-1A (Homo sapiens) [18] and 0.419 in assay [19]. Further, the z-score is 2.16 in assay [7]; -1.9 (inactive) in [9]; -3.39 (inactive) in assay [11]; -0.567 (inactive) in assay [12]; 0.236 (inactive) in assay [13]; -1.04 (inactive) in [14].

Regarding `C=C(COC)C(=O)CC[C@H](OC(=O)c1ccccc1-c1ccccc1C(=O)O)c1ccc(OCCO)cc1`, the composite z-score stood at 2.56 in assay [1]; 1.08 in [2]; 0.033 in assay [3]; 0.879 in assay [4]; 1.42 in assay [5]; 1.35 in assay [6]. The composite z-score in the assay on Lefty1 is 1.59; in assay [8] it was 0.564; in assay [10], 0.314; in [15], -0.237; in assay [16], 0.0906; in the assay with Torsin-1A (Homo sapiens) [17], 2.29. Besides, the figures for the composite z-score (with Torsin-1A (Homo sapiens) [18]; in assay [19]) were 0.383 and 1.81, respectively. The z-score in assay [7] was -0.66; in [9] it was -2.22 (inactive); in [11], -0.0319 (inactive); in [12], -0.623 (inactive); in assay [13], 2.19 (inactive); in [14] it was -0.42 (inactive).

In the case of `CC(C)c1ccc(NN2C(C(O)c3cccs3)C=CC3C(=O)N(c4ccccc4)C(=O)C32)cc1` (stereo not given), the composite z-score is 0.548 in [1]; 1.24 in [2]; 0.814 in assay [3]; 1.03 in [4]; 0.963 in assay [5]; -0.737 in assay [6]. Besides, the composite z-score came out at 0.0247 with Lefty1; 1.06 in assay [8]; 0.119 in assay [10]; 1.78 in assay [15]; 0.152 in [16]; 0.248 with Torsin-1A (Homo sapiens) [17]. Also, the composite z-score in the assay with Torsin-1A (Homo sapiens) [18] is 0.182; in assay [19] it was -0.04. The z-score in assay [7] was -1.13; in [9], -0.893 (inactive); in [11] it was -0.506 (inactive); in [12], -0.579 (inactive); in assay [13], 0.812 (inactive); in assay [14], 0.311 (inactive).
